# From PubChem BioAssay AID614 (Sanford-Burnham Center for Chemical Genomics, 2007)
# Out of some 21,000 compounds screened, fewer than 10 were called active.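 The calls were made as follows: active = inhibition above 50% at the 20 µM single-dose screen; inactive = the rest.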 The list is a sample of the results.
# Molecular target: Alkaline phosphatase, tissue-nonspecific isozyme (Homo sapiens) (UniProt P05186)
# Test: human TNAP enzyme inhibitors, primary screen, biochemical, colorimetric, phosphate release readout (AID 614)
# Settings: purified TNAP, pNPP, malachite green phosphate absorbance; at 20 µM; active compounds read high
# Chain of Alkaline phosphatase, tissue-nonspecific isozyme (Homo sapiens) (P05186 whole entry, looked up): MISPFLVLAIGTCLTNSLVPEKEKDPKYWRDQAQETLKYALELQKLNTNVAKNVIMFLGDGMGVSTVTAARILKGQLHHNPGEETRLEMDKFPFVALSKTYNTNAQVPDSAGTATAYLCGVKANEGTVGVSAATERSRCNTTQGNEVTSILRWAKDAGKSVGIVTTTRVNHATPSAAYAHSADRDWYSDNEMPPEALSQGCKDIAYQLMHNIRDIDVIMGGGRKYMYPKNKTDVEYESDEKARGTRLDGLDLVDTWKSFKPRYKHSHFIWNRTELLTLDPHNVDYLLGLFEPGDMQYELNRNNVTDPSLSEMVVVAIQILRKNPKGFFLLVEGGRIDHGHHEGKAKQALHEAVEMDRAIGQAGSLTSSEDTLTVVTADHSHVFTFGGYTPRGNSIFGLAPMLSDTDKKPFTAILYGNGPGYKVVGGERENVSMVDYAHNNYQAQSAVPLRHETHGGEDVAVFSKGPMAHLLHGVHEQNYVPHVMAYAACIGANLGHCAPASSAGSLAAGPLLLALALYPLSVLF
row,SMILES,inhibition
1,CN(C)CCCNc1c2c(c(C#N)c3nc4ccccc4n13)CCC2,0% (inactive)
2,Cc1c(C(=O)OCc2cc(=O)n3cc(Br)ccc3n2)oc2ccccc12,-2.2% (inactive)
3,Cc1ccc(Oc2ccc(N)cc2)cc1,15% (inactive)
4,Cc1cc(N2CCCC2)n2nc(C)c(-c3ccccc3)c2n1,8.2% (inactive)
5,CC(C)C1Cc2c(sc3c2c(=O)n(-c2ccccc2)c2nncn32)CO1 (stereo unspecified),10.1% (inactive)
6,COC(=O)c1cc(OC)c(OC)cc1NC(=O)C1CCCO1 (stereo unspecified),6% (inactive)
7,CC(=O)N1CCN(C(=O)Nc2cccc(C(F)(F)F)c2)CC1,-0.7% (inactive)
8,CCCC(=O)Nc1ccc2c(c1)nc1n2CCSC1,3.5% (inactive)
9,O=C(CSc1nnc(-c2ccoc2)o1)N1CCOCC1,-1.3% (inactive)
10,c1cnc(NC2C3CC4CC(C3)CC2C4)nc1 (stereo unspecified),3.8% (inactive)
11,N#CC(C(N)=O)=C1CCC2(CC1)OCCCCO2,13.2% (inactive)
12,Cc1ccc(S(=O)(=O)N2CCC(N3CCCCCC3)CC2)cc1,7% (inactive)
13,COc1ccc(-c2nnc(SCC(=O)c3ccco3)n2-c2ccccc2)cc1,2.3% (inactive)
14,O=C(c1cccc(S(=O)(=O)N2CCOCC2)c1)N1CCOCC1,6.8% (inactive)
15,CCc1ccc(N2CC(C(=O)NC3=NCCS3)CC2=O)cc1 (stereo unspecified),-4.1% (inactive)
16,COC(=O)[C@H](Cc1ccccc1)NC(=O)N1CC(C)OC(C)C1 (stereo partly specified),6.7% (inactive)
17,CC(C)OCCCNc1nc2c(c(=O)n(Cc3ccccc3F)c(=O)n2C)n1C,11.4% (inactive)
18,N#Cc1c2c(c(-c3ccccc3)[nH]c1=O)CCCC2,9.6% (inactive)

row,SMILES,inhibition
1,Cc1ccc(C(C(=O)NC2CCCC2)N(Cc2ccco2)C(=O)CCC(=O)Nc2ccccn2)cc1 (stereo unspecified),7.3% (inactive)
2,COc1c(O)cccc1-c1nnn(CCC(=O)OCC(=O)c2ccccc2)n1,2.2% (inactive)
3,O=C(O)c1cscn1,4.2% (inactive)
4,O=C(CSc1nnc(-c2ccccn2)n1-c1ccccc1)Nc1ccc2c(c1)OCO2,3.6% (inactive)
5,COc1ccc(C(=O)Nc2ccc(S(=O)(=O)Nc3onc(C)c3C)cc2)cc1OC,0.4% (inactive)
6,CCOC(=O)C1=C(C)NC(=O)N(C(C)=O)C1c1ccc(Cl)cc1 (stereo unspecified),10% (inactive)
7,O=C(NCCSc1ccccc1)c1ccco1,13.2% (inactive)
8,CCc1nc2ccccc2n(CCOCCOCCn2c(=O)c(CC)nc3ccccc32)c1=O,8.8% (inactive)
9,COc1cccc(N(CC(=O)Nc2cccc(N(C)S(C)(=O)=O)c2)S(C)(=O)=O)c1,0% (inactive)
10,CS(=O)(=O)N1CCN(C(=O)c2cc3ccccc3oc2=O)CC1,11.1% (inactive)
11,COc1ccc(CNC(=O)c2c(C)cc(=O)oc2C)cc1OC,11.6% (inactive)
12,COc1ccc(-n2c(SCC(=O)OC(C)C)nnc2-c2ccccn2)cc1,7.8% (inactive)
13,CCN(CC)S(=O)(=O)c1cccc(C(=O)Nc2ccccc2)c1,3.8% (inactive)
14,Cc1cc(C)nc(SCc2nnc(SCC(=O)OC3CCCCC3)o2)n1,2.9% (inactive)
15,CNC(=O)c1nnn(-c2ccccc2)c1C(=O)NC,6.4% (inactive)
16,COC(=O)c1ccc(NC(=O)CSc2nnc(CNc3ccc(OC)cc3)n2C)cc1,-7.8% (inactive)
17,CCc1nc2oc3ccccc3c(=O)c2c(=O)n1Cc1ccc(OC)cc1,6.6% (inactive)
18,CCOC(=O)c1cc2cc(C)ccc2[nH]1,-8.6% (inactive)
